# Assay results as given in the supplement of paper PMC8728848.
# Only a selection was taken, and the strongest signals are over-represented in it overall.
# B1: SBD-G4S3-SBD (protein)
# chain: MASIPSSASVQLDSYNYDGSTFSGKIYVKNIAYSKKVTVVYADGSDNWNNNGNIIAASFSGPISGSNYEYWTFSASVKGIKEFYIKYEVSGKTYYDNNNSANYQVSTGGGGSGGGGSGGGGSEFASIPSSASVQLDSYNYDGSTFSGKIYVKNIAYSKKVTVVYADGSDNWNNNGNIIAASFSGPISGSNYEYWTFSASVKGIKEFYIKYEVSGKTYYDNNNSANYQVST
# Columns and labels:
# Test in all cases: glycan array binding signal (z-score within array); higher = stronger binding
# Conditions in all cases: glycan notation: IUPAC condensed, linker removed
# [1] = target: Fuc(a1-2)Gal(b1-3)GalNAc(a1-3)[Fuc(a1-2)]Gal(b1-4)GlcNAc
# Outline: (§1)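 The Consortium for Functional Glycomics database supplied 3228 glycan arrays, of which those lacking an available protein sequence were dropped. The binding signal, a within-array Z-score, was averaged across arrays of the same protein sequence and across linkers. Negative scores can be read as non-binding.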
# [2] = target: Fuc(a1-2)Gal(b1-4)GlcNAc(b1-3)Gal(b1-4)GlcNAc(b1-2)Man(a1-3)[Fuc(a1-2)Gal(b1-4)GlcNAc(b1-3)Gal(b1-4)GlcNAc(b1-2)Man(a1-6)]Man(b1-4)GlcNAc(b1-4)GlcNAc
# Outline: as §1
# [3] = target: Fuc(a1-2)[Gal(a1-3)]Gal(b1-4)[Fuc(a1-3)]GlcNAc(b1-3)GalNAc
# Outline: as §1
# [4] = target: Fuc(a1-2)[GalNAc(a1-3)]Gal(b1-3)GalNAc(a1-3)[Fuc(a1-2)]Gal(b1-4)GlcNAc
# Outline: as §1
# [5] = target: Fuc(a1-2)[GalNAc(a1-3)]Gal(b1-4)GlcNAc(b1-2)Man(a1-3)[Fuc(a1-2)[GalNAc(a1-3)]Gal(b1-4)GlcNAc(b1-2)Man(a1-6)]Man(b1-4)GlcNAc(b1-4)GlcNAc
# Outline: as §1
# [6] = target: Fuc(a1-2)[GalNAc(a1-3)]Gal(b1-4)[Fuc(a1-3)]GlcNAc(b1-3)GalNAc
# Outline: as §1
# [7] = target: Fuc(a1-3)[Gal(b1-4)]Glc6S
# Outline: as §1
# [8] = target: Fuc(a1-3)[Gal(b1-4)]GlcNAc
# Outline: as §1
# [9] = target: Gal(a1-3)Gal(b1-3)[Fuc(a1-4)]GlcNAc(b1-2)Man(a1-3)[Gal(a1-3)Gal(b1-3)[Fuc(a1-4)]GlcNAc(b1-2)Man(a1-6)]Man(b1-4)GlcNAc(b1-4)GlcNAc
# Outline: as §1
# [10] = target: Gal(a1-3)Gal(b1-4)[Fuc(a1-3)]GlcNAc(b1-2)Man(a1-3)[Gal(a1-3)Gal(b1-4)[Fuc(a1-3)]GlcNAc(b1-2)Man(a1-6)]Man(b1-4)GlcNAc(b1-4)GlcNAc
# Outline: as §1
# [11] = target: Gal(b1-3)GalNAc(b1-3)Gal(a1-4)Gal(b1-4)Glc
# Outline: as §1
# [12] = target: Gal(b1-3)GalNAc(b1-4)[Neu5Ac(a2-3)]Gal(b1-4)Glc
# Outline: as §1
# [13] = target: Gal(b1-3)GlcNAc(b1-2)Man(a1-3)[Gal(b1-3)GlcNAc(b1-2)Man(a1-6)]Man(b1-4)GlcNAc(b1-4)GlcNAc
# Outline: as §1
# [14] = target: Gal(b1-3)GlcNAc(b1-3)Gal(b1-4)GlcNAc(b1-6)[Gal(b1-3)GlcNAc(b1-3)]Gal(b1-4)Glc
# Outline: as §1
# Gal(b1-3)GlcNAc6S = target: Gal(b1-3)GlcNAc6S
# Outline: as §1
# [15] = target: Gal(b1-3)[Fuc(a1-4)]GlcNAc(b1-6)GalNAc
# Outline: as §1
# [16] = target: Gal(b1-3)[GlcNAc(b1-6)]GalNAc
# Outline: as §1
# [17] = target: Gal(b1-3)[Neu5Ac(a2-6)]GlcNAc(b1-4)Gal(b1-4)Glc
# Outline: as §1
# [18] = target: Gal(b1-4)GlcNAc(b1-2)Man(a1-3)[Man(a1-6)]Man(b1-4)GlcNAc(b1-4)GlcNAc
# Outline: as §1
# [19] = target: Gal(b1-4)GlcNAc(b1-2)[Gal(b1-4)GlcNAc(b1-6)]Man(a1-6)[Gal(b1-4)GlcNAc(b1-2)Man(a1-3)]Man(b1-4)GlcNAc(b1-4)[Fuc(a1-6)]GlcNAc
# Outline: as §1
# [20] = target: Gal(b1-4)GlcNAc(b1-3)Gal(b1-3)GalNAc
# Outline: as §1
# [21] = target: Gal(b1-4)GlcNAc(b1-3)Gal(b1-4)GlcNAc(b1-3)Gal(b1-4)GlcNAc(b1-2)Man(a1-3)[Gal(b1-4)GlcNAc(b1-3)Gal(b1-4)GlcNAc(b1-3)Gal(b1-4)GlcNAc(b1-2)Man(a1-6)]Man(b1-4)GlcNAc(b1-4)GlcNAc
# Outline: as §1
# [22] = target: Gal(b1-4)GlcNAc(b1-3)Gal(b1-4)GlcNAc(b1-3)Gal(b1-4)GlcNAc(b1-3)Gal(b1-4)GlcNAc(b1-2)Man(a1-3)[Gal(b1-4)GlcNAc(b1-3)Gal(b1-4)GlcNAc(b1-3)Gal(b1-4)GlcNAc(b1-3)Gal(b1-4)GlcNAc(b1-2)Man(a1-6)]Man(b1-4)GlcNAc(b1-4)[Fuc(a1-6)]GlcNAc
# Outline: as §1
# [23] = target: Gal(b1-4)GlcNAc(b1-3)Gal(b1-4)GlcNAc(b1-3)Gal(b1-4)GlcNAc(b1-3)Gal(b1-4)GlcNAc(b1-3)Gal(b1-4)GlcNAc(b1-2)[Gal(b1-4)GlcNAc(b1-3)Gal(b1-4)GlcNAc(b1-3)Gal(b1-4)GlcNAc(b1-3)Gal(b1-4)GlcNAc(b1-3)Gal(b1-4)GlcNAc(b1-6)]Man(a1-6)[Gal(b1-4)GlcNAc(b1-3)Gal(b1-4)GlcNAc(b1-3)Gal(b1-4)GlcNAc(b1-3)Gal(b1-4)GlcNAc(b1-3)Gal(b1-4)GlcNAc(b1-2)Man(a1-3)]Man(b1-4)GlcNAc(b1-4)[Fuc(a1-6)]GlcNAc
# Outline: as §1
# Gal(b1-4)GlcNAc6P = target: Gal(b1-4)GlcNAc6P
# Outline: as §1
# Gal(b1-6)Gal = target: Gal(b1-6)Gal
# Outline: as §1
# Gal3S(b1-3)GalNAc = target: Gal3S(b1-3)GalNAc
# Outline: as §1
# Gal3S(b1-3)GlcNAc = target: Gal3S(b1-3)GlcNAc
# Outline: as §1
# Gal6S(b1-4)GlcNAc = target: Gal6S(b1-4)GlcNAc
# Outline: as §1
# [24] = target: GalNAc(a1-3)GalNAc(b1-3)Gal(a1-4)Gal(b1-4)Glc
# Outline: as §1
binder,measurement,setting,value
B1,glycan array binding signal (z-score),[1],-0.396
same,glycan array binding signal (z-score),[2],-0.362
same,glycan array binding signal (z-score),[3],0.033
same,glycan array binding signal (z-score),[4],1.17
same,glycan array binding signal (z-score),[5],6.16
same,glycan array binding signal (z-score),[6],4.46
same,glycan array binding signal (z-score),[7],2
same,glycan array binding signal (z-score),[8],-0.355
same,glycan array binding signal (z-score),[9],7.53
same,glycan array binding signal (z-score),[10],0.036
same,glycan array binding signal (z-score),[11],-0.324
same,glycan array binding signal (z-score),[12],-0.263
same,glycan array binding signal (z-score),[13],4.15
same,glycan array binding signal (z-score),[14],-0.42
same,glycan array binding signal (z-score),Gal(b1-3)GlcNAc6S,-0.404
same,glycan array binding signal (z-score),[15],4.38
same,glycan array binding signal (z-score),[16],-0.371
same,glycan array binding signal (z-score),[17],-0.092
same,glycan array binding signal (z-score),[18],-0.387
same,glycan array binding signal (z-score),[19],4.53
same,glycan array binding signal (z-score),[20],-0.052
same,glycan array binding signal (z-score),[21],1.38
same,glycan array binding signal (z-score),[22],7.46
same,glycan array binding signal (z-score),[23],8.43
same,glycan array binding signal (z-score),Gal(b1-4)GlcNAc6P,-0.348
same,glycan array binding signal (z-score),Gal(b1-6)Gal,-0.136
same,glycan array binding signal (z-score),Gal3S(b1-3)GalNAc,-0.369
same,glycan array binding signal (z-score),Gal3S(b1-3)GlcNAc,-0.406
same,glycan array binding signal (z-score),Gal6S(b1-4)GlcNAc,4.01
same,glycan array binding signal (z-score),[24],-0.403
